Results: PubChem BioAssay (NCI)
Compounds without any hit were thinned out: in the full panel of roughly 83,000, 20% have a hit.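 Method: cells in 96-well plates; compound added at one concentration; 48 h incubation; percent growth measured; values under 10 scored active.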 Calls of active or inactive are those of the source.

Legend:
Experiment in all cases: NCI-60 one-dose screen, 48 h (100 = growth as untreated, 0 = no growth, -100 = all killed)
SK-MEL-2 melanoma = settings: 10 µM unless noted
EKVX NSCLC = settings: 10 µM unless noted
SN12C renal = settings: 10 µM unless noted
UO-31 renal = settings: 10 µM unless noted
TK-10 renal = settings: 10 µM unless noted
ACHN renal = settings: 10 µM unless noted
CAKI-1 renal = settings: 10 µM unless noted
A498 renal = settings: 10 µM unless noted
CCRF-CEM leukemia = settings: 10 µM unless noted
MOLT-4 leukemia = settings: 10 µM unless noted
SR leukemia = settings: 10 µM unless noted
RPMI-8226 leukemia = settings: 10 µM unless noted
OVCAR-8 ovarian = settings: 10 µM unless noted
OVCAR-5 ovarian = settings: 10 µM unless noted
OVCAR-4 ovarian = settings: 10 µM
IGROV1 ovarian = settings: 10 µM unless noted
OVCAR-3 ovarian = settings: 10 µM unless noted
HS 578T breast = settings: 10 µM unless noted
NCI/ADR-RES ovarian = settings: 10 µM unless noted
SK-OV-3 ovarian = settings: 10 µM unless noted

Measured: growth

C[n+]1c(-c2ccccc2)c2cc(N)ccc2c2ccccc21
active: SN12C renal 4.79%
inactive: SK-MEL-2 melanoma 19.6% | EKVX NSCLC 26.6% | UO-31 renal 89.9% | TK-10 renal 90.4% | ACHN renal 95.7% | CAKI-1 renal 110% | A498 renal 126% | CCRF-CEM leukemia 50.9% | MOLT-4 leukemia 33.5% | SR leukemia 21.9% | RPMI-8226 leukemia 17.7% | OVCAR-8 ovarian 34% | OVCAR-5 ovarian 107% | OVCAR-4 ovarian 29.8% | IGROV1 ovarian 23.6% | OVCAR-3 ovarian 69.7% | HS 578T breast 27.1% | NCI/ADR-RES ovarian 100%

COc1ccc(-c2ccc(NNC(=O)c3ccc(F)cc3)nn2)cc1OC
active: A498 renal 2.09%
inactive: SK-MEL-2 melanoma 93.5% | EKVX NSCLC 40.5% | SN12C renal 57.1% | UO-31 renal 34.8% | TK-10 renal 43.7% | ACHN renal 54.8% | CAKI-1 renal 17.3% | CCRF-CEM leukemia 79.5% | MOLT-4 leukemia 60.2% | SR leukemia 51% | RPMI-8226 leukemia 70.7% | OVCAR-8 ovarian 66.8% | OVCAR-5 ovarian 50.3% | OVCAR-4 ovarian 81.8% | IGROV1 ovarian 22.1% | OVCAR-3 ovarian 78.6% | HS 578T breast 41.1% | NCI/ADR-RES ovarian 65.4%

CC(C)=CC/C=C(/C)[C@H]1CC[C@]2(C)[C@@H]1CC[C@@H]1[C@@]3(C)CC/C(=N/O)C(C)(C)[C@@H]3CC[C@]12C
inactive: SK-MEL-2 melanoma 59.2% [100 µM] | EKVX NSCLC 72.2% [100 µM] | SN12C renal 41% [100 µM] | UO-31 renal 58.3% [100 µM] | TK-10 renal 82% [100 µM] | ACHN renal 54.3% [100 µM] | CAKI-1 renal 57.4% [100 µM] | A498 renal 88.8% [100 µM] | CCRF-CEM leukemia 38.4% [100 µM] | MOLT-4 leukemia 27.6% [100 µM] | SR leukemia 45.2% [100 µM] | RPMI-8226 leukemia 52% [100 µM] | OVCAR-8 ovarian 40.8% [100 µM] | OVCAR-5 ovarian 80.6% [100 µM] | SK-OV-3 ovarian 68.8% [100 µM] | IGROV1 ovarian 76.2% [100 µM] | OVCAR-3 ovarian 52.4% [100 µM] | HS 578T breast 64.3% [100 µM] | NCI/ADR-RES ovarian 63.9% [100 µM]

Cc1cccc(C[C@H](NC(=O)Nc2ccc(Cl)cc2F)C(=O)N[C@@H]2C(=O)N3C[C@H](O)C[C@H]3C(=O)N3CCN(C)C[C@H]3C(=O)N[C@@H](C)C(=O)N3C[C@H](C)C[C@H]3C(=O)O[C@H]2C)c1
inactive: SK-MEL-2 melanoma 34.4% | EKVX NSCLC 71.4% | SN12C renal 20.5% | UO-31 renal 83.6% | TK-10 renal 81.4% | ACHN renal 102% | CAKI-1 renal 59.1% | A498 renal 23.7% | CCRF-CEM leukemia 57.2% | MOLT-4 leukemia 43.4% | SR leukemia 45% | RPMI-8226 leukemia 22.6% | OVCAR-8 ovarian 26.9% | OVCAR-5 ovarian 38.8% | OVCAR-4 ovarian 15.4% | IGROV1 ovarian 50.7% | OVCAR-3 ovarian 17.2% | HS 578T breast 43% | NCI/ADR-RES ovarian 107%

CCOC(=O)c1nn(C2CCCCO2)c2ccc(NC(=O)CN3CCOCC3)cc12 (stereo not given)
inactive: SK-MEL-2 melanoma 108% | EKVX NSCLC 100% | SN12C renal 101% | UO-31 renal 86.6% | TK-10 renal 109% | ACHN renal 99.6% | CAKI-1 renal 84.2% | A498 renal 99.9% | MOLT-4 leukemia 96.1% | SR leukemia 112% | RPMI-8226 leukemia 109% | OVCAR-8 ovarian 99.6% | OVCAR-5 ovarian 102% | OVCAR-4 ovarian 102% | IGROV1 ovarian 102% | OVCAR-3 ovarian 107% | HS 578T breast 99.3% | NCI/ADR-RES ovarian 104%
active: CCRF-CEM leukemia 1.49%

CCOC(=O)c1nn(C2CCCCO2)c2ccc(NC(=O)CN3CCCC3)cc12 (stereo not given)
inactive: SK-MEL-2 melanoma 107% | EKVX NSCLC 95.8% | SN12C renal 98.9% | UO-31 renal 84.4% | TK-10 renal 103% | ACHN renal 101% | CAKI-1 renal 91.5% | A498 renal 78.9% | CCRF-CEM leukemia 108% | MOLT-4 leukemia 99.3% | SR leukemia 103% | RPMI-8226 leukemia 105% | OVCAR-8 ovarian 101% | OVCAR-5 ovarian 99.1% | OVCAR-4 ovarian 99.4% | IGROV1 ovarian 102% | OVCAR-3 ovarian 109% | HS 578T breast 95.4% | NCI/ADR-RES ovarian 103%

CCc1ccc(C2=C/C(=C/c3ccccc3)C(=O)N2CCc2ccc(S(N)(=O)=O)cc2)cc1
inactive: SK-MEL-2 melanoma 104% | EKVX NSCLC 96.3% | SN12C renal 101% | UO-31 renal 68.4% | TK-10 renal 122% | ACHN renal 99% | CAKI-1 renal 67.8% | A498 renal 88.7% | CCRF-CEM leukemia 106% | MOLT-4 leukemia 97% | SR leukemia 96.9% | RPMI-8226 leukemia 110% | OVCAR-8 ovarian 100% | OVCAR-5 ovarian 109% | OVCAR-4 ovarian 103% | OVCAR-3 ovarian 109% | HS 578T breast 97.5% | NCI/ADR-RES ovarian 104%

CCN(CCNc1ccc(C)c2sc3cc(Cl)ccc3c(=O)c12)CC(C)O (stereo not given)
inactive: SK-MEL-2 melanoma 40.7% | EKVX NSCLC 88.9% | SN12C renal 48.7% | TK-10 renal 76.7% | ACHN renal 44.7% | CAKI-1 renal 43.7% | A498 renal 51.4% | CCRF-CEM leukemia 36.8% | MOLT-4 leukemia 34.5% | SR leukemia 12.3% | OVCAR-8 ovarian 58.3% | OVCAR-5 ovarian 79.9% | OVCAR-4 ovarian 77% | OVCAR-3 ovarian 60.6% | HS 578T breast 63.2% | NCI/ADR-RES ovarian 74.8%
active: UO-31 renal -61.8% | RPMI-8226 leukemia -23.2%
